An excerpt weighted towards active compounds, which were near 12% of everything screened.
Sfp PPTase inh: blocks B. subtilis Sfp PPTase activity; Q9F4F7; Biochemical Sfp PPTase activity, qHTS; Potency, µM, without a hit: largest response in the series, negative = inhibition, usual class: inhibitors; 310,000 compounds, 3.5% hits; AID 1490;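 note: the enzyme is Sfp with the accession as filed and its product quenches rhodamine fluorescence; 0% = enzyme reaction without inhibitor and -100% = no enzyme wells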
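Step 1, compound plus 15 nM Sfp-PPTase, 15 min, room temperature. Step 2, add rhodamine-CoA (5 uM) and BHQ-2-YbbR (12.5 uM). Step 3, read 525/598 nm fluorescence at 0 and 30 min.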
BAZ2B block: BAZ2B (human) inhibition; Potency, µM (series often up to 114 µM), for inactives: top-dose activity change, negative = inhibition, hits mostly inhibitors; AlphaScreen BAZ2B-H3K14Ac peptide displacement; Q9UIF8; 360,000 compounds, 4.4% hits; AID 504333; note: % is set by controls: 0 for no effect and ±100 for the full control effect; nearly all actives have a fitted effect of over 60% in size
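Inhibition is scored as reduced AlphaScreen emission. The BAZ2B/b-H3(5-23)K14Ac complex (50 nM each) in PBS pH 7.4, 0.01% Tween-20 meets compound (up to 110 uM) for 30 min at RT before bead addition.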
JMJD2A Tudor inh: inhibitors of human JMJD2A Tudor domain; O75164; AlphaScreen JMJD2A-Tudor / H3K4me3 peptide binding; Potency, µM (highest dose often 114 µM), for inactives: at the highest dose activity change, negative = inhibition, actives largely listed as inhibitors; 390,000 compounds, 4.4% hits; AID 504339; note: % is set by controls: 0 for no effect and ±100 for the full control effect; nearly all actives have a fitted effect of over 50% in size
G9a inh: blocks human histone lysine methyltransferase G9a; Q96KQ7; G9a H3K9 monomethylation, AlphaScreen, 2 h; Potency, µM (titrated, usually from 102 µM), for inactives: at the top dose activity, negative = inhibition, usual class: inhibitors; 350,000 compounds, 8.8% hits; AID 504332; note: % is set by controls: 0 for no effect and ±100 for the full control effect; nearly all actives have a fitted effect of over 75% in size
Target sequence (Q96KQ7 913-1193 limits assumed): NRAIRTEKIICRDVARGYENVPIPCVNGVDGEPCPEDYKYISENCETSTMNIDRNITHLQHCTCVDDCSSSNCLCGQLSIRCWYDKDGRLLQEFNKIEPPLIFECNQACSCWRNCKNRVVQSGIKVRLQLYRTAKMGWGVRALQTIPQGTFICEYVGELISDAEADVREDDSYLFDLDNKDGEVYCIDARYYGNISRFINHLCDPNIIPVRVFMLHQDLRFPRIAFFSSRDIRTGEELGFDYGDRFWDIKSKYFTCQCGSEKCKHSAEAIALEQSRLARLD
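Methyltransferase reactions run at room temperature for 2 h (20 nM enzyme, 500 nM biotin-H3K9 peptide, 20 uM SAM) after a 15 min compound preincubation; product detected by AlphaScreen beads and anti-H3K9me1 antibody.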
HP1b binding inh: inhibitors of HP1-beta chromodomain binding to methylated histone tails; P83916; 390,000 compounds, 0.56% hits; AlphaScreen HP1-beta / biotin-H3K9me3 peptide binding; Potency, µM (top dose mostly 114 µM), for the others: top-dose activity change, negative = inhibition, usual class: inhibitors; note: nearly all actives have a fitted effect of over 70% in size
Target sequence (P83916 whole entry, looked up): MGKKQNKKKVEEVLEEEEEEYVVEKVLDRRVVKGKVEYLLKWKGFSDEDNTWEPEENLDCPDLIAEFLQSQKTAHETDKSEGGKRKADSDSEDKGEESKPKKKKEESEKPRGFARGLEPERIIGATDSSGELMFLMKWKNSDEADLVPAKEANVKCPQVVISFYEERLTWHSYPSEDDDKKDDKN
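AlphaScreen: HP1-beta (50 nM) preformed 30 min with biotin-H3(1-18)K9me3 peptide (50 nM) in PBS pH 7.4, 0.01% Tween-20. Compound added for 30 min at RT, then streptavidin donor/nickel chelate acceptor beads (10 ug/mL) for 30 min.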
PLK1 PBD block: PLK1 (human) polo-box domain binding inhibition; P53350; Plk1 PBD binding of FITC phosphopeptide, fluorescence polarization; Potency, µM, for the others: max response, negative = inhibition, actives largely listed as inhibitors; 360,000 compounds, 2.8% hits; AID 720504; note: series mostly up to about 57 µM; % is set by controls: 0 for no effect and ±100 for the full control effect; nearly all actives have a fitted effect of over 65% in size
The depositor's hits bear a star; ? = inconclusive; nt = not tested or not shown; ! = a repeat was not active; [ ] = dose if it differs, or a comment. Calls come from the whole dose curve; as a rule, active = well fitted curve in the direction sought with a large enough effect; inconclusive = small, poorly fitted or top-dose-only effect, or another doubt; inactive = no such curve, though single readings can be large; an effect the other way counts as inactive or inconclusive. Potency is the fitted concentration of half-maximal effect.

SMILES	Sfp PPTase inh	BAZ2B block	JMJD2A Tudor inh	G9a inh	HP1b binding inh	PLK1 PBD block
Cc1nnc(SCC(=O)Nc2ccc(C(N)=O)cc2)n1-c1ccccc1	-3%	2%	-1%	23%	11%	-7%
O=C1C2C3C=CC(C3)C2C(=O)N1CCCCCCN1C(=O)C2C3C=CC(C3)C2C1=O (centres undefined)	-23%	?	-17%	-19%	27%	-4%
CCCOc1ccc(-c2nc(SCC(=O)c3ccc(Cl)cc3)n[nH]2)cc1	nt	-21%	?	14µM*	42%	nt
CCc1ccccc1NC(=O)CSc1ncccc1C(=O)O	nt	-7%	-14%	-11%[59 µM]	36%	nt
COc1ccc(-n2ccn(CC(=O)NCCc3ccccc3)c(=O)c2=O)cc1OC	nt	?	-10%	4%[59 µM]	19%	nt
COc1ccc(NC(=O)c2cccc(C(=O)Nc3ccc(OC)cc3)n2)cc1	?	-19%	nt	71µM*	nt	nt
CSCCC(N)C(=O)O (centres undefined)	-8%	nt	nt	19%[59 µM]	nt	nt
COc1ccc(-c2noc(N3CCC(C(=O)NCCCN4CCCCC4)CC3)n2)cc1	-3%	-6%	-7%	nt	32%	-3%
CCC(C(=O)OC)n1nnc2sc(-c3ccccc3)cc2c1=O (centres undefined)	nt	6%	5%	14%[59 µM]	70%	nt
COc1ccc(N2CCN(C(c3cc(OC)ccc3OC)c3nnnn3CC3CCCO3)CC2)cc1 (centres undefined)	15%	50µM*	79µM*	14µM*	0%	-29%
Oc1ccc(Nc2nc(-c3cccnc3)cs2)cc1	-16%	?	?	40µM*	-15%	-9%
O=C(C1CCC(CNc2nc(=S)[nH]c3ccccc23)CC1)N1CCN(c2ccc(F)cc2)CC1 (centres undefined)	27%	-23%	?	?	-5%	21µM*
Cc1cc(O)c(N=Nc2ccc(C(=O)O)cc2)cc1C	nt	nt	?	nt	-21%[57 µM]	-11%
COc1cc(C2c3c([nH]c(=O)[nH]c3=O)Nc3ccc4ccccc4c32)ccc1O (centres undefined)	?	?	?	50µM*	?	?
O=S(=O)(/N=C(/Nc1ccccn1)c1ccccc1)c1ccc(F)cc1	6%	2%	-21%	nt	40%	-5%
O=C(N/N=C/c1cc(Br)cc(Br)c1O)c1ccncc1	6%	8.9µM*	13µM*	50µM*	38%	31%
CC(C)CN(C(=O)c1cccc([N+](=O)[O-])c1)c1c(N)n(CC(C)C)c(=O)[nH]c1=O	21%	23%	6%	50µM*	37%	4%
Cc1ccnc(NS(=O)(=O)c2ccc(NC(=O)Cc3ccc(Br)cc3)cc2)n1	13%	1%	-18%	7%	16%	-4%
O=C(O)CP(=O)(O)O	-2%	?	?	13µM*!	15%	-8%
Cn1ncc(=S)[nH]c1=S	nt	nt	-6%	nt	-8%	-22%
c1ccc(CSc2nnc(NC3CCCCC3)s2)cc1	nt	nt	nt	nt	nt	-15%
O=C(NNc1ccccc1)C(=O)NNS(=O)(=O)c1ccc([N+](=O)[O-])cc1	14%	-27%	3.2µM*	6.3µM*	11%	-5%
Cc1noc(C)c1S(=O)(=O)Nc1ccccc1Oc1ccccc1	1%	13%	-5%	nt	27%	-7%
Cn1c(=O)c2ncn(CC(=O)NCCOc3ccc(C(C)(C)C)cc3)c2n(C)c1=O	-9%	0%	-2%	40µM*	5%	-12%
CC(NC(=O)COC(=O)c1cc([N+](=O)[O-])ccc1N1CCOCC1)c1ccc(F)cc1 (centres undefined)	nt	50µM*	?	?	9%	-7%
CCCCN=C1NN=C(c2cccc([N+](=O)[O-])c2)CS1	2%	?	-31%	11µM*	-2%	-5%
CCN(CC)S(=O)(=O)c1cccc(C(=O)OCC(=O)Nc2ccccc2OC(F)F)c1	11%	-3%	5%	0%[12.7 µM]	19%	-6%
Cc1ccc2nc(-c3cccc(NS(C)(=O)=O)c3)cc(-c3ccccc3)c2c1	-11%	1%	?	24%	11%	0%

Screening data from PubChem.
